The text below walks through data of paper PMC11006913.

Holding throughout (experiment): PBM; 200 nM protein, PBS
What all share (settings): dsDNA, one strand shown

Test [1] has as its target CRX (Homo sapiens, UniProt O43186 26-111).
For test [2], the target named is CRX (Homo sapiens, UniProt O43186 26-111, E42D).
The target in test [3] is CRX (Homo sapiens, UniProt O43186 26-111, R41L).
The target of test [4] is ALX1 (Homo sapiens, UniProt Q15699 118-204, L144V).
Test [5] addresses ALX1 (Homo sapiens, UniProt Q15699 118-204, L144R).
Test [6] deals with ALX1 (Homo sapiens, UniProt Q15699 118-204).
Chain of ALX1 (Homo sapiens, UniProt Q15699 118-204) (Q15699 118-204): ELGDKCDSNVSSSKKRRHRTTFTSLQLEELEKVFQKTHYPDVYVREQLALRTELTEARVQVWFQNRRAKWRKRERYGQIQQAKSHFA
Test [7] addresses ALX4 (Homo sapiens, UniProt Q9H161 200-286).
In test [8] the target is ALX4 (Homo sapiens, UniProt Q9H161 200-286, Q225E).
Chain of ALX4 (Homo sapiens, UniProt Q9H161 200-286, Q225E) (Q9H161 200-286 Q225E): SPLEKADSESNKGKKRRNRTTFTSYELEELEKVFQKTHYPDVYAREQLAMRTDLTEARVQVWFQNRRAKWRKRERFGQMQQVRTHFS
Test [9] concerns the target T1, PAX4 (Homo sapiens, UniProt O43316 9-242).
T1 sequence: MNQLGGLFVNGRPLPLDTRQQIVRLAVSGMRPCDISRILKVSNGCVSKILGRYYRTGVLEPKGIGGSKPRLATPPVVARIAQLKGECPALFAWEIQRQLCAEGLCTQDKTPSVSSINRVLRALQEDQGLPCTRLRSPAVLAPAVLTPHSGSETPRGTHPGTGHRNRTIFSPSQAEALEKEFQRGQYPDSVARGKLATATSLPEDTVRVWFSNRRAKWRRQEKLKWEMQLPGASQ

The target in test [10] is T2, PAX4 (Homo sapiens, UniProt O43316 9-242, R200Q).
T2 sequence: T1 sequence with R192Q

Test [11] concerns the target T3, PAX4 (Homo sapiens, UniProt O43316 9-242, F177V).
T3 sequence: T1 sequence with F169V

The target in test [12] is T4, PAX4 (Homo sapiens, UniProt O43316 9-242, F177Y).
T4 sequence: T1 sequence with F169Y

The target in test [13] is T5, PAX4 (Homo sapiens, UniProt O43316 9-242, R227W).
T5 sequence: T1 sequence with R219W

The next test addresses PRRX1 (Homo sapiens, UniProt P54821 80-166).
For test [14], the target named is ALX3 (Homo sapiens, UniProt O95076 139-225, N203Q).
Chain of ALX3 (Homo sapiens, UniProt O95076 139-225, N203Q) (O95076 139-225 N203Q): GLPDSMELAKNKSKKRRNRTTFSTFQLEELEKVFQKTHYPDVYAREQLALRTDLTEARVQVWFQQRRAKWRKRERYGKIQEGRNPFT
The target of test [15] is ALX3 (Homo sapiens, UniProt O95076 139-225).
Chain of ALX3 (Homo sapiens, UniProt O95076 139-225) (O95076 139-225): as the sequence (O95076 139-225 N203Q) above, with Q65N counted along it
Test [16] concerns the target ALX3 (Homo sapiens, UniProt O95076 139-225, L168Q).
For test [17], the target named is ALX3 (Homo sapiens, UniProt O95076 139-225, L168V).
Chain of ALX3 (Homo sapiens, UniProt O95076 139-225, L168V) (O95076 139-225 L168V): as the sequence (O95076 139-225 N203Q) above, with L30V, Q65N counted along it
The target in test [18] is ALX3 (Homo sapiens, UniProt O95076 139-225, N203S).
Chain of ALX3 (Homo sapiens, UniProt O95076 139-225, N203S) (O95076 139-225 N203S): as the sequence (O95076 139-225 N203Q) above, with Q65S counted along it
The next test concerns the target PROP1 (Homo sapiens, UniProt O75360 56-141).

Residue numbers refer to the chain shown, from its start.

Chain of CRX (Homo sapiens, UniProt O43186 26-111, E42D) (O43186 26-111 E42D): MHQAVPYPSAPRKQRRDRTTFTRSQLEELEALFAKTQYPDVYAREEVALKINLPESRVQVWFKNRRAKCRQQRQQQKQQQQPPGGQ
Chain of ALX4 (Homo sapiens, UniProt Q9H161 200-286) (Q9H161 200-286): as the sequence (Q9H161 200-286 Q225E) above, with E26Q counted along it
Chain of CRX (Homo sapiens, UniProt O43186 26-111) (O43186 26-111): as the sequence (O43186 26-111 E42D) above, with D17E counted along it
Chain of CRX (Homo sapiens, UniProt O43186 26-111, R41L) (O43186 26-111 R41L): as the sequence (O43186 26-111 E42D) above, with R16L, D17E counted along it
Chain of ALX1 (Homo sapiens, UniProt Q15699 118-204, L144R) (Q15699 118-204 L144R): as the sequence (Q15699 118-204) above, with L27R counted along it
Chain of ALX3 (Homo sapiens, UniProt O95076 139-225, L168Q) (O95076 139-225 L168Q): as the sequence (O95076 139-225 N203Q) above, with L30Q, Q65N counted along it
Chain of ALX1 (Homo sapiens, UniProt Q15699 118-204, L144V) (Q15699 118-204 L144V): as the sequence (Q15699 118-204) above, with L27V counted along it
Chain of PROP1 (O75360 56-141): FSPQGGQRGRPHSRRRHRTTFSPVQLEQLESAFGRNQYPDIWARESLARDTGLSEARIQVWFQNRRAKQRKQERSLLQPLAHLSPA
Chain of PRRX1 (P54821 80-166): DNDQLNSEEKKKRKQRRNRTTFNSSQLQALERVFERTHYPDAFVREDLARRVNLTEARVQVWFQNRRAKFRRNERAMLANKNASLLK

Turning to AATCATTA, the binding signal is 10.5 upbm affinity estimate (log intensity, higher = more binding, comparable within an allelic series) with CRX [1]; 10.3 upbm affinity estimate (log intensity, higher = more binding, comparable within an allelic series) in the test with CRX [2]; 9.82 upbm affinity estimate (log intensity, higher = more binding, comparable within an allelic series) with CRX [3].

CGCAGGCG: the binding signal was 6.44 upbm affinity estimate (log intensity, higher = more binding, comparable within an allelic series) with ALX1 [4]; 6.71 upbm affinity estimate (log intensity, higher = more binding, comparable within an allelic series) with ALX1 [5]; 6.49 upbm affinity estimate (log intensity, higher = more binding, comparable within an allelic series) in the test with ALX1 [6].

As to CAGGACCC, the binding signal with CRX [1] is 8.22 upbm affinity estimate (log intensity, higher = more binding, comparable within an allelic series); with ALX4 [7], 7.85 upbm affinity estimate (log intensity, higher = more binding, comparable within an allelic series); with ALX4 [8], 8.07 upbm affinity estimate (log intensity, higher = more binding, comparable within an allelic series); in the test with CRX [2] it was 8.19 upbm affinity estimate (log intensity, higher = more binding, comparable within an allelic series); with CRX [3] it was 8.24 upbm affinity estimate (log intensity, higher = more binding, comparable within an allelic series).

As for GACGCCGC, the binding signal in the test with CRX [1] is 8.08 upbm affinity estimate (log intensity, higher = more binding, comparable within an allelic series); with PAX4 [9] it was 9.29 upbm affinity estimate (log intensity, higher = more binding, comparable within an allelic series); with CRX [2], 8.14 upbm affinity estimate (log intensity, higher = more binding, comparable within an allelic series); in the test with PAX4 [10], 9.2 upbm affinity estimate (log intensity, higher = more binding, comparable within an allelic series); in the test with PAX4 [11] it was 9.15 upbm affinity estimate (log intensity, higher = more binding, comparable within an allelic series); in the test with PAX4 [12], 9.2 upbm affinity estimate (log intensity, higher = more binding, comparable within an allelic series). In addition, the binding signal with PAX4 [13] is 9.18 upbm affinity estimate (log intensity, higher = more binding, comparable within an allelic series); with CRX [3] it was 8.18 upbm affinity estimate (log intensity, higher = more binding, comparable within an allelic series).

For the sequence AGCCTGGG, the binding signal in the test with ALX4 [7] was 7.98 upbm affinity estimate (log intensity, higher = more binding, comparable within an allelic series); in the test with ALX4 [8], 8.23 upbm affinity estimate (log intensity, higher = more binding, comparable within an allelic series).

Regarding GATCATTA, the binding signal was 10.8 upbm affinity estimate (log intensity, higher = more binding, comparable within an allelic series) with CRX [1]; 10.7 upbm affinity estimate (log intensity, higher = more binding, comparable within an allelic series) with CRX [2]; 10.4 upbm affinity estimate (log intensity, higher = more binding, comparable within an allelic series) with CRX [3].

On to TATCAATA, for which, in the test with PRRX1, the binding signal was 11.7 upbm affinity estimate (log intensity, higher = more binding, comparable within an allelic series).

With CATTAATG, the binding signal is 12.2 upbm affinity estimate (log intensity, higher = more binding, comparable within an allelic series) in the test with PAX4 [9]; 11.9 upbm affinity estimate (log intensity, higher = more binding, comparable within an allelic series) with PAX4 [10]; 10.5 upbm affinity estimate (log intensity, higher = more binding, comparable within an allelic series) with PAX4 [11]; 11 upbm affinity estimate (log intensity, higher = more binding, comparable within an allelic series) in the test with PAX4 [12]; 10.9 upbm affinity estimate (log intensity, higher = more binding, comparable within an allelic series) with PAX4 [13].

With CGAGGGTC, the binding signal was 8.26 upbm affinity estimate (log intensity, higher = more binding, comparable within an allelic series) in the test with CRX [1]; 9.09 upbm affinity estimate (log intensity, higher = more binding, comparable within an allelic series) in the test with PAX4 [9]; 8.34 upbm affinity estimate (log intensity, higher = more binding, comparable within an allelic series) with CRX [2]; 7.7 upbm affinity estimate (log intensity, higher = more binding, comparable within an allelic series) with ALX3 [14]; 9.19 upbm affinity estimate (log intensity, higher = more binding, comparable within an allelic series) in the test with PAX4 [10]; 9.25 upbm affinity estimate (log intensity, higher = more binding, comparable within an allelic series) with PAX4 [11]. The binding signal in the test with ALX3 [15] is 7.59 upbm affinity estimate (log intensity, higher = more binding, comparable within an allelic series); with PAX4 [12], 9.23 upbm affinity estimate (log intensity, higher = more binding, comparable within an allelic series); in the test with ALX3 [16], 7.67 upbm affinity estimate (log intensity, higher = more binding, comparable within an allelic series); in the test with ALX3 [17], 7.68 upbm affinity estimate (log intensity, higher = more binding, comparable within an allelic series); with PAX4 [13] it was 9.33 upbm affinity estimate (log intensity, higher = more binding, comparable within an allelic series); with CRX [3] it was 8.26 upbm affinity estimate (log intensity, higher = more binding, comparable within an allelic series). In the test with ALX3 [18], the binding signal is 7.71 upbm affinity estimate (log intensity, higher = more binding, comparable within an allelic series).

Take CTCATTAA: the binding signal was 13.6 upbm affinity estimate (log intensity, higher = more binding, comparable within an allelic series) with ALX4 [7]; 12.6 upbm affinity estimate (log intensity, higher = more binding, comparable within an allelic series) in the test with ALX4 [8]; 11.5 upbm affinity estimate (log intensity, higher = more binding, comparable within an allelic series) with ALX1 [4]; 8.32 upbm affinity estimate (log intensity, higher = more binding, comparable within an allelic series) with ALX3 [14]; 11.2 upbm affinity estimate (log intensity, higher = more binding, comparable within an allelic series) in the test with ALX1 [5]; 12.3 upbm affinity estimate (log intensity, higher = more binding, comparable within an allelic series) in the test with ALX3 [15]. Moreover, the binding signal with PROP1 is 11 upbm affinity estimate (log intensity, higher = more binding, comparable within an allelic series); with ALX3 [16], 10.1 upbm affinity estimate (log intensity, higher = more binding, comparable within an allelic series); with ALX3 [17], 9.58 upbm affinity estimate (log intensity, higher = more binding, comparable within an allelic series); in the test with ALX1 [6] it was 12 upbm affinity estimate (log intensity, higher = more binding, comparable within an allelic series); in the test with ALX3 [18], 8.41 upbm affinity estimate (log intensity, higher = more binding, comparable within an allelic series).

In the case of CGTCCCGC, the binding signal was 8 upbm affinity estimate (log intensity, higher = more binding, comparable within an allelic series) with ALX4 [7]; 9.17 upbm affinity estimate (log intensity, higher = more binding, comparable within an allelic series) with PAX4 [9]; 8.06 upbm affinity estimate (log intensity, higher = more binding, comparable within an allelic series) with ALX4 [8]; 9.15 upbm affinity estimate (log intensity, higher = more binding, comparable within an allelic series) with PAX4 [10]; 9.15 upbm affinity estimate (log intensity, higher = more binding, comparable within an allelic series) in the test with PAX4 [11]; 9.19 upbm affinity estimate (log intensity, higher = more binding, comparable within an allelic series) in the test with PAX4 [12]. Moreover, the binding signal in the test with PROP1 was 6.64 upbm affinity estimate (log intensity, higher = more binding, comparable within an allelic series); in the test with PAX4 [13], 9.22 upbm affinity estimate (log intensity, higher = more binding, comparable within an allelic series).
